Experimental findings from PubChem BioAssay are described below.

Assay [1] relates to Human papillomavirus type 1a protein E7 (residues 44-93). Put plainly: small molecules binding HPV E7 44-93 – biochemical, small-molecule microarray, residues 44-93, 635 nm fluorescence, primary screen (AID 1108).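 Further: E7 fragment applied at 1 µg/mL in TBST for 1 h at 4 C; score combines spot fluorescence with its signal to noise ratio.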 Particulars: fluorescence 635 nm, higher = more signal.
Assay [2] is described as follows: hepatitis C replication reporter changes, two-sided – Huh7 cells, luciferase reporter, HCV replication inhibitor project, primary screen (AID 1109).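 Further: huh7 hepatoma cells harbouring a luciferase neomycin HCV replicon reporter; luciferase luminescence as measure of HCV replicon replication; test concentration not given here.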 As to conditions: Huh7 HCV replicon luciferase reporter, 48 h; higher = more signal. (A reporter such as luciferase makes a cellular process visible.)
Assay [3] concerns the target Left-right determination factor 2 (Homo sapiens) (UniProt O00292). Put plainly: small molecules binding LEFTY2 protein – biochemical, small-molecule microarray, 635 nm fluorescence scan, primary screen (AID 1110). As to conditions: higher = more signal.
Assay [4] addresses Calmodulin-1 (Homo sapiens) (UniProt P0DP23). Put plainly: small molecules binding calmodulin-1 with EGTA – biochemical, small-molecule microarray, Cy5-labelled CALM1, profiling panel (AID 1111).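 Further: labelled calmodulin applied in Tris saline Tween buffer holding calcium plus EGTA and DTT.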 Particulars: Cy5-CALM1 binding fluorescence, higher = more signal.
For assay [5] the target is unchanged. Kind of assay: small molecules binding Ca-loaded calmodulin-1 – biochemical, small-molecule microarray, Cy5-labelled CALM1, plus calcium, artefact control for SMM control-protein annotation, profiling panel (AID 1112).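 Further: score merges spot fluorescence with signal to noise from triplicate slides.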 As to conditions: Cy5-CALM1 binding fluorescence, higher = more signal.
A short description of assay [6]: probe aWnt5a binding to arrayed compounds – biochemical, biotinylated probe, 635/667 nm fluorescence, primary screen (AID 1113).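 Further: score merges 667 nm fluorescence intensity with signal-to-noise per printed feature.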 As to conditions: small-molecule microarray, higher = more signal.
Assay [7] in a line: probe aShh binding to arrayed compounds – biochemical, biotinylated probe, 635/667 nm fluorescence, primary screen (AID 1114).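 Further: probe is biotin-labelled aShh protein from a stem cell growth factor screen; measures binding of labelled protein to compounds printed on the slide; score merges feature fluorescence at 667 nm with signal-to-noise.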 Particulars: small-molecule microarray, higher = more signal.
Assay [8] can be described thus: probe aNog binding to arrayed compounds – biochemical, biotinylated probe, 635/667 nm fluorescence, primary screen (AID 1115).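 Further: probe is biotinylated aNog protein used at 0.15 µg/mL for 1 h at 4 C; z-score combines 667 nm fluorescence of each spot with its signal to noise.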 Particulars: small-molecule microarray, higher = more signal.
The target in assay [9] is Torsin-1A-interacting protein 1 (Homo sapiens) (UniProt Q5JTV8). Kind of assay: compound microarray binding of lysate hLAP1 – cell lysate, small-molecule microarray, COS7 lysate, 635/667 nm fluorescence, primary screen (AID 1116). As to conditions: 635 nm fluorescence, higher = more signal.
The target of assay [10] is Alpha-bungarotoxin (Bungarus multicinctus) (UniProt P60615). Kind of assay: compounds binding labelled alpha-BTX control protein – biochemical, small-molecule microarray, Alexa647 label, 635/667 nm fluorescence, artefact control for SMM control protein annotation, profiling panel (AID 1117). As to conditions: alpha-BTX-A647 binding fluorescence, higher = more signal.
A further assay concerns the target Albumin (Bos taurus) (UniProt P02769). Kind of assay: compounds binding labelled BSA control protein – biochemical, small-molecule microarray, Alexa647 label, 635/667 nm fluorescence, artefact control for SMM control protein annotation, profiling panel (AID 1118).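 Further: score merges 667 nm emission intensity and signal-to-noise per printed compound spot.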 Particulars: BSA-A647 binding, fluorescence 635 nm, higher = more signal.
Assay [11] can be described thus: probe aXIP binding to arrayed compounds – biochemical, NeuroSMM set, 635/667 nm fluorescence, primary screen (AID 1119).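 Further: probe is the protein aXip251-270 applied at 1 µg/mL to compound-printed slides; binding of probe to printed compounds measured as 667 nm fluorescence plus signal to noise.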 As to conditions: small-molecule microarray, higher = more signal, called active from +8 up or from −8 down.
The nature of assay [12]: probe aNOTCH3 binding on compound microarray – biochemical, small-molecule microarray, 635/667 nm fluorescence, primary screen (AID 1120).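 Further: probe is a biotin-tagged antibody raised against NOTCH3 rather than NOTCH3 protein; score merges spot fluorescence near 667 nm with spot signal to noise.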 Particulars: higher = more signal.
A short description of assay [13]: probe aNOTCH2 binding on compound microarray – biochemical, small-molecule microarray, 635/667 nm fluorescence, primary screen (AID 1121).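 Further: score merges feature fluorescence read at 667 nm with its signal to noise.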 As to conditions: higher = more signal.
Assay [14] concerns the target Carbonic anhydrase 2 (Homo sapiens) (UniProt P00918). Put plainly: compounds binding carbonic anhydrase 2 – biochemical, small-molecule microarray, Alexa647-labelled CAII, profiling panel (AID 1122). As to conditions: CAII-A647 binding fluorescence, higher = more signal.
A short description of assay [15]: COS7 lysate on small-molecule microarray, probe aHis, 635 nm (AID 1123).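 Further: z-score combines 667nm fluorescence intensity with signal-to-noise per printed compound spot.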 Particulars: COS7 cell lysate, fluorescence, higher = more signal.
Assay [16] is described as follows: probe aLAP1 signal on lysate-treated microarray – cell lysate, small-molecule microarray, COS7 lysate, primary screen (AID 1124).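 Further: lysate comes from COS7 cells expressing LAP1 and is applied at 0.3 µg/mL; score merges spot fluorescence near 667 nm with signal-to-noise over triplicate slides.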 As to conditions: probe aLAP1, fluorescence, higher = more signal.
The subject of a further assay is Sam68 (KHDRBS1). Put plainly: compounds binding KHDRBS1 protein – biochemical, small-molecule microarray, 635 nm fluorescence, primary screen (AID 1125).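 Further: score merges 667 nm channel intensity with signal to noise over triplicate slides.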 Particulars: higher = more signal.
Assay [17] relates to Chordin-like protein 2 (CHRDL2). Kind of assay: compounds binding chordin-like 2 – biochemical, small-molecule microarray, 635 nm fluorescence, primary screen (AID 1126).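 Further: printed compound slides probed with Chrdl2 protein at 4 µg/mL for 1 h at 4 C; score merges 667 nm emission intensity with signal to noise over three replicate slides.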 As to conditions: fluorescence 635 nm, higher = more signal.
The target in assay [18] is Concanavalin-A (Canavalia ensiformis) (UniProt P02866). Put plainly: compounds binding concanavalin A lectin – biochemical, small-molecule microarray, Alexa647 label, 635 nm, artefact control for SMM control protein annotation, primary screen (AID 1127).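 Further: z combines 667 nm emission intensity with signal-to-noise across three replicate slides.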 As to conditions: ConA-A647 binding fluorescence, higher = more signal.

The structures appear in SMILES notation. Active and inactive are the calls of the source.

Chain of Albumin (Bos taurus) (P02769 whole entry, looked up): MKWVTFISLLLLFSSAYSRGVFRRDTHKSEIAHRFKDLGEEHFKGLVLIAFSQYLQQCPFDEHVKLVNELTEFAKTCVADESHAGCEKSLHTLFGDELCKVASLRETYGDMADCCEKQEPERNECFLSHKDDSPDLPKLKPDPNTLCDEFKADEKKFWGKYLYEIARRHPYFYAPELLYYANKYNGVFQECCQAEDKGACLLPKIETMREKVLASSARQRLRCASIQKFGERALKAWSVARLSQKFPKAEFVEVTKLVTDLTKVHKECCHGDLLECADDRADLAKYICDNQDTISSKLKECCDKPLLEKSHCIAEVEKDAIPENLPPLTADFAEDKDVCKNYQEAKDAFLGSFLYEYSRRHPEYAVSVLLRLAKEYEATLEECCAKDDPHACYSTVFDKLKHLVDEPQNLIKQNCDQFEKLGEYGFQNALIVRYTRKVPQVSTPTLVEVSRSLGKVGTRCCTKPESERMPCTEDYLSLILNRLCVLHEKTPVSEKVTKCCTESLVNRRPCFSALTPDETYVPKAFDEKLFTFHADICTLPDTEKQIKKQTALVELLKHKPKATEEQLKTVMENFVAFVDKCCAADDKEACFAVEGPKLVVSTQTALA
Chain of Concanavalin-A (Canavalia ensiformis) (P02866 whole entry, looked up): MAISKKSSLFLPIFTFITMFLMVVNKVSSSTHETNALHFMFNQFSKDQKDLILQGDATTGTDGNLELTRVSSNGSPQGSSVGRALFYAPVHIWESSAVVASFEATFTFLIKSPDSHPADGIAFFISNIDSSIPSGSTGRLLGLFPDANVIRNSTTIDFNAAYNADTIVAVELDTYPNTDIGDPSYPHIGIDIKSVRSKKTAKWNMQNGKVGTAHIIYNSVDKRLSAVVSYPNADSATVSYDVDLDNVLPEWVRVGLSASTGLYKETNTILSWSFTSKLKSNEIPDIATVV
Chain of Alpha-bungarotoxin (Bungarus multicinctus) (P60615 whole entry, looked up): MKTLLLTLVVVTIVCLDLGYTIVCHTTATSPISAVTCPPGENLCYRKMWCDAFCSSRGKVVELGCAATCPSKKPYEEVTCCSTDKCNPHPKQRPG
Chain of Left-right determination factor 2 (Homo sapiens) (O00292 whole entry, looked up): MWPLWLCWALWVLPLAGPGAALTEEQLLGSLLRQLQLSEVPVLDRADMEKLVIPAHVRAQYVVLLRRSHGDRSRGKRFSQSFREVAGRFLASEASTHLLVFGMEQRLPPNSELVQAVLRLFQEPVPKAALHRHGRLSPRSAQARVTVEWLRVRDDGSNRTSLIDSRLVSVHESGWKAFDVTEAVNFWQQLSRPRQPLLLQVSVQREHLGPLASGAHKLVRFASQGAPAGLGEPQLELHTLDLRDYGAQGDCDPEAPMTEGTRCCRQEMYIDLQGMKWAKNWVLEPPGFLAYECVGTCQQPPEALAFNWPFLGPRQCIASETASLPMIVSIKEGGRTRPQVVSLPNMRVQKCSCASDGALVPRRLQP
Chain of Torsin-1A-interacting protein 1 (Homo sapiens) (Q5JTV8 whole entry, looked up): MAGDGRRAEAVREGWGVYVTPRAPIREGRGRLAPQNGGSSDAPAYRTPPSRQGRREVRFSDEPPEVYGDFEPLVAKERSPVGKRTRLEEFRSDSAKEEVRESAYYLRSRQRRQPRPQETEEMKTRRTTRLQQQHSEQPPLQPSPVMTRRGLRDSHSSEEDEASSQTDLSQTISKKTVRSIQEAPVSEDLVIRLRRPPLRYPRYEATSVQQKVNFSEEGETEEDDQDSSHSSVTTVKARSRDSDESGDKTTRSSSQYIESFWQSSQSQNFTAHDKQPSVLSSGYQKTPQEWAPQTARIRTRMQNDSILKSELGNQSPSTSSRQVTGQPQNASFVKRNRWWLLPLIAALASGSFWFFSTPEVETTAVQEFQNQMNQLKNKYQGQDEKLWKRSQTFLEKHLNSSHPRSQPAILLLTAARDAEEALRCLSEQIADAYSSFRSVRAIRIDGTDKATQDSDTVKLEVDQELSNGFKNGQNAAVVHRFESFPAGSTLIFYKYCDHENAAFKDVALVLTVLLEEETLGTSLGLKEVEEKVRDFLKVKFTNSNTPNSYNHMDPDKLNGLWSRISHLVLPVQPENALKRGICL

Take `CCCCCN1CC=CC23O[C@@H]4/C=C\CCCOC(=O)C4[C@H]2C(=O)N(CCCCCCO)[C@@H]3C1=O` (stereo not given in full): the composite z-score in [1] is -0.0348; in assay [3], -0.545; in assay [4], -0.758; in assay [5], -0.0227; in assay [6], -0.154; in [7] it was -0.0035. The composite z-score in assay [8] is -0.237; in [9] it was 1.09; in assay [10], -0.752; with Albumin (Bos taurus) it was -0.0739; in assay [12], -0.262; in assay [13], -0.153. Besides, the composite z-score in assay [14] was 0.858; in [15], 2.05; in assay [16], 1.14; with Sam68 (KHDRBS1), -0.542; in [17], -1.01; in assay [18], -0.74. In addition, the z-score in assay [2] was -0.857. Also, the composite Z-score in [11] was -0.328 (inactive).

On to `CC(=O)NCCCC[C@@H]1NC(=O)[C@H]2C[C@@H](C(=O)NCCCCCC[N+](C)(C)C)[C@@H](c3cccc(OCCO)c3)N2C1=O`, for which the composite z-score in assay [1] was 1.1; in [3] it was 1.02; in [4], 0.0227; in assay [5], -0.34; in [6], -0.0792; in [7], -0.0709. The composite z-score in [8] is 0.019; in assay [9], 0.595; in assay [10] it was 2.04; with Albumin (Bos taurus) it was 0.0306; in [12], 0.15; in assay [13], -0.106. Further, the composite z-score was 0.607 in assay [14]; 1.19 in [15]; -0.165 in assay [16]; 1.04 with Sam68 (KHDRBS1); 1.45 in [17]; 0.904 in assay [18]. Besides, the z-score in assay [2] was -0.0914. For the same compound, the composite Z-score in assay [11] is 0.526 (inactive).

For `C=C(CCCC)/C(=C/C[C@H](OC(C)=O)c1ccc(CO)o1)c1cnc2ccccc2c1`, the composite z-score in [1] is 1.39; in [3], 0.487; in [4] it was 0.229; in assay [5] it was -0.693; in [6] it was -0.0478; in assay [7] it was 0.292. Moreover, the composite z-score in assay [8] was -0.28; in assay [9], -0.092; in assay [10] it was 1.73; in the assay with Albumin (Bos taurus), 0.475; in assay [12], 0.0282; in [13] it was -0.14. Further, the composite z-score in assay [14] is 0.73; in assay [15], 0.612; in [16] it was -0.193; in the assay on Sam68 (KHDRBS1) it was 1.05; in [17], 0.968; in assay [18] it was 0.931. In assay [2], this compound had a z-score of -1.54. For the same compound, the composite Z-score in assay [11] was -1.16 (inactive).

As to `O=C1[C@]2(CO)C=C(Br)[C@@H](C[C@@H]2c2ccccc2)[C@@]12CO2`, the composite z-score in [1] was -0.728; in [3], 0.218; in assay [4], -0.567; in assay [5], -0.322; in assay [6] it was -0.0165; in assay [7], -0.221. For the same compound, the composite z-score in [8] is -0.158; in assay [9], -0.563; in [10], -0.0487; in the assay with Albumin (Bos taurus), -0.102; in [12], -0.0763; in assay [13], -0.16. In addition, the composite z-score in [14] was 0.129; in assay [15], -0.307; in [16], -0.139; in the assay on Sam68 (KHDRBS1), -0.566; in [17], 0.0616; in assay [18], 0.195. This compound showed a z-score in [2] of -3.08. In addition, in [11], the composite Z-score was 0.689 (inactive).

For the compound `CCOC(=O)C[C@H]1[C@H](OC(=O)Cc2ccc3c(c2)OCO3)[C@@H](NC(=O)C2CCCCC2)c2cc(OCCCO)ccc2N1C(=O)Cc1ccc(OC)cc1`, the composite z-score was 1.21 in assay [1]; 0.341 in [3]; 0.0855 in [4]; -0.629 in assay [5]; -0.001 in [6]; -0.0626 in assay [7]. Further, the composite z-score is -0.543 in assay [8]; -0.0511 in assay [9]; 0.199 in assay [10]; 0.343 in the assay with Albumin (Bos taurus); 0.369 in assay [12]; -0.0993 in assay [13]. Also, the composite z-score in [14] is 0.231; in assay [15], 0.557; in assay [16] it was 0.366; in the assay on Sam68 (KHDRBS1), 1.15; in [17], 0.107; in assay [18], 0.343. The compound also registered a z-score in [2] of -1.39. For the same compound, the composite Z-score in [11] was -0.145 (inactive).

Turning to `CO[C@H]1O[C@H](CO)[C@@H](OC(=O)Nc2ccc3c(c2)OCO3)[C@H](OC(=O)Nc2ccccc2)[C@H]1OC(=O)Nc1ccccc1`, the composite z-score is 1.5 in assay [1]; 0.0544 in assay [3]; 1.36 in assay [4]; -0.905 in [5]; -0.0519 in assay [6]; 0.275 in assay [7]. In addition, the composite z-score in [8] is 0.909; in assay [9] it was 1.47; in assay [10], 1.74; in the assay with Albumin (Bos taurus), -0.21; in assay [12], 0.0773; in [13], -0.102. In addition, the composite z-score in [14] was determined as 0.406; in assay [15] it was 2.04; in assay [16], 0.637; in the assay with Sam68 (KHDRBS1) it was 1.19; in [17] it was 0.261; in [18] it was 0.143. Besides, in assay [2], the z-score is -3.44. In [11], the composite Z-score was 0.118 (inactive).
